# Reference: the supplement of paper PMC12636033
# ± gives the standard deviation of the averaged measurements. Over roughly 33,000 sequences, “E-score (rank enrichment, -0.5 to 0.5)” has its median near -0.0068; the highest 2% begin near 0.24. This excerpt belongs to a sample that is enriched for the highest values.
# Tested on: muMax20 (Max(13-93) K31hArg/K57hArg, M65Nle)
# Assay: PBM 8-mer E-score (E-score (rank enrichment, -0.5 to 0.5)); higher = stronger preferential binding
# Procedure: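 Protein binding microarray (universal PBM chip covering all 10-mers in fixed probe flanks) with chemically synthesized human Max(13-93) bHLH-LZ analogs (not full-length Max) bearing noncanonical residues (hArg, Tha, Aib, Nle at 65) and aromatic Cys staples. Read-out per 8-mer (and its reverse complement): E-score (rank-based enrichment, -0.5 to 0.5) and Z-score of median probe intensity.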
row,Sequence,PBM 8-mer E-score
1,TCTTATAA,0.115 ± 0.051
2,ATGCAATC,0.126 ± 0.089
3,TACGTGCA,0.155 ± 0.0056
4,ATAATTTA,0.244 ± 0.038
5,GACATATA,0.0588 ± 0.11
6,CACATGGG,0.181 ± 0.052
7,ACCTATCA,0.0576 ± 0.061
8,GTGTATTA,0.277 ± 0.0053
9,ACAAAACG,0.187 ± 0.013
10,ATGTGATA,0.24 ± 0.12
11,ACCCCGTC,-0.138 ± 0.05
12,AAAAAACG,0.241 ± 0.023
13,CGAATTAA,0.106 ± 0.11
14,AAAACGGC,0.3 ± 0.099
15,AACGTGAA,0.0196 ± 0.026
16,TATATAAA,0.304 ± 0.05
17,ATTTGTAC,0.176 ± 0.038
18,ACGGTGAT,0.0166 ± 0.12
19,AACTACGA,0.0584 ± 0.13
20,CAGCAGGG,-0.114 ± 0.086
21,CCGGCCGC,-0.23 ± 0.0085
22,GGTAAACA,0.163 ± 0.037

row,Sequence,PBM 8-mer E-score
1,ATAAAACA,0.31 ± 0.025
2,ACATCATG,0.07 ± 0.031
3,ACACATAG,-0.0133 ± 0.049
4,ATGTTTGA,0.207 ± 0.051
5,CTAACACA,0.127 ± 0.02
6,GCATGTTA,0.116 ± 0.14
7,GCGTGCTA,0.138 ± 0.033
8,AATCCGAC,0.0325 ± 0.024
9,AATGCGAT,0.019 ± 0.029
10,TCTAATAA,0.236 ± 0.032
11,ATTGAAAC,0.154 ± 0.059
12,GCCCACCA,-0.032 ± 0.095
13,ACTTCCGC,-0.0937 ± 0.045
14,GACACTGA,-0.11 ± 0.068
15,TGCGAACA,0.109 ± 0.11
16,CCTCTCTC,-0.045 ± 0.086
17,CAATACTA,0.16 ± 0.062
18,GTGAGTGA,-0.073 ± 0.17
19,AAGTCACT,0.24 ± 0.12
20,AATATAGA,0.292 ± 0.049
21,CTTATAAA,0.191 ± 0.0045
22,CCAGGTGA,-0.121 ± 0.026

row,Sequence,PBM 8-mer E-score
1,AAGTGGAT,0.00777 ± 0.081
2,ATTATAAT,0.201 ± 0.042
3,CCACCCCA,0.261 ± 0.066
4,GTTGTATA,0.249 ± 0.025
5,ATACAGTC,0.0784 ± 0.094
6,CCCAAGTC,-0.185 ± 0.0086
7,CACCGGAG,-0.173 ± 0.083
8,CGAGTGTC,-0.179 ± 0.053
9,TATTAGAA,0.268 ± 0.0096
10,AACGTGGC,0.0382 ± 0.033
11,GAAACATC,0.0279 ± 0.095
12,AATAATCC,0.0218 ± 0.0033
13,CGCGTGAA,0.00405 ± 0.02
14,GCCATATA,0.0868 ± 0.0087
15,ATCAACAG,0.116 ± 0.0076
16,ATCTCAAG,-0.0469 ± 0.0077
17,ACATGGTC,0.245 ± 0.08
18,GATCAACA,0.0109 ± 0.0053
19,GGGAGGGA,0.0486 ± 0.024
20,ATATGGGG,0.0664 ± 0.016
21,AAGATTCC,0.00605 ± 0.027
22,ACGTGTTC,0.292 ± 0.0076

row,Sequence,PBM 8-mer E-score
1,CCACCAAG,-0.0933 ± 0.014
2,ATGCATTC,0.215 ± 0.1
3,AGGCGCGC,0.115 ± 0.0093
4,GTTTCAAA,0.162 ± 0.01
5,CATAATCA,0.08 ± 0.021
6,ATAATTAA,0.175 ± 0.05
7,AAATAATA,0.232 ± 0.013
8,AAGAGCAC,0.00129 ± 0.0028
9,CGGGAGTC,-0.0836 ± 0.032
10,CTAAAGCA,0.0825 ± 0.012
11,CAATACCA,0.149 ± 0.042
12,CAAGAAGG,0.158 ± 0.048
13,TACATATA,0.238 ± 0.022
14,CCAACCAG,-0.16 ± 0.022
15,AAGTTCTC,-0.179 ± 0.0056
16,ACGTTATG,0.282 ± 0.057
17,AATAGGTG,0.119 ± 0.0048
18,AATATATT,0.244 ± 0.0097
19,CTAGGCGA,-0.155 ± 0.071
20,ACCTAGAT,-0.0454 ± 0.032
